Measured values reported in article PMC5540273 (PLoS ONE, 2017).

Experiments:
Details in all cases: concentration: 1 μM, replicates: in singlicate; n = 1
NDR1 = test system: T1, NDR1
T1 construct: gene STK38

NDR2 = test system: NDR2
NEK10 = test system: NEK10
NEK11 = test system: NEK11
NEK1 = test system: NEK1
NEK2 = test system: NEK2
NEK3 = test system: NEK3
NEK4 = test system: NEK4
NEK5 = test system: NEK5
NEK6 = test system: NEK6
NEK7 = test system: NEK7
NEK9 = test system: NEK9
NIK = test system: T2, NIK
T2 construct: gene MAP3K14

NIM1 = test system: T3, NIM1
T3 construct: gene MGC42105

NLK = test system: NLK
OSR1 = test system: T4, OSR1
T4 construct: gene OXSR1

PAK1 = test system: PAK1
PAK2 = test system: PAK2
PAK3 = test system: PAK3
PAK4 = test system: PAK4
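Also: KINOMEscan kinase panel screen.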

Structure (SMILES) | %Inh (NDR1) [%] | %Inh (NDR2) [%] | %Inh (NEK10) [%] | %Inh (NEK11) [%] | %Inh (NEK1) [%] | %Inh (NEK2) [%] | %Inh (NEK3) [%] | %Inh (NEK4) [%] | %Inh (NEK5) [%] | %Inh (NEK6) [%] | %Inh (NEK7) [%] | %Inh (NEK9) [%] | %Inh (NIK) [%] | %Inh (NIM1) [%] | %Inh (NLK) [%] | %Inh (OSR1) [%] | %Inh (PAK1) [%] | %Inh (PAK2) [%] | %Inh (PAK3) [%] | %Inh (PAK4) [%]
Cc1ccc(NC(=O)Nc2cccc(Cl)c2)cc1-c1ccc(C(=O)Nc2ccncc2)cc1 [GSK1398468] | 25 | 0 | 3 | 0 | 0 | 2 | 16 | 0 | 20 | 0 | 0 | 0 | 2 | 11 | 38 | 12 | 19 | 0 | 0 | 0
Cn1ccc2ncnc(Oc3cccc(C(=O)Nc4ccccc4)c3)c21 | 14 | 0 | 0 | 0 | 0 | 0 | 0 | 0 | 0 | 17 | 0 | 0 | 0 | 0 | 4 | 0 | 0 | 0 | 9 | 21
Nc1nc(-c2nccs2)c(-c2ccnc3ccccc23)s1 [GW693542] | 17 | 30 | 19 | 12 | 0 | 0 | 4 | 0 | 3 | 0 | 0 | 12 | 0 | 5 | 38 | 6 | 0 | 1 | 9 | 0
COc1cc2ncnc(Nc3ccc4nc(-c5ccccc5)[nH]c4c3)c2cc1OC.Cl [GW282450] | 17 | 0 | 14 | 2 | 0 | 0 | 0 | 4 | 29 | 0 | 0 | 22 | 23 | 18 | 38 | 11 | 9 | 9 | 0 | 0
Cc1ccc(NC(=O)Nc2cc(C(C)(C)C)nn2-c2ccccc2)cc1 [GSK1014915] | 0 | 0 | 19 | 0 | 0 | 12 | 8 | 10 | 0 | 0 | 6 | 0 | 35 | 3 | 14 | 0 | 0 | 2 | 76 | 0
O=C(Nc1ccccc1)Nc1cccc(Oc2ccc3nccn3n2)c1 | 4 | 0 | 0 | 0 | 0 | 0 | 8 | 0 | 0 | 0 | 0 | 36 | 7 | 19 | 22 | 0 | 0 | 0 | 0 | 0
Fc1cc(Cl)ccc1Nc1ccnc2cc(I)ccc12 [GW551191] | 18 | 0 | 25 | 0 | 0 | 4 | 0 | 11 | 0 | 0 | 0 | 5 | 7 | 19 | 59 | 6 | 18 | 9 | 14 | 0
Cn1cncc1-c1ccc2ncnc(Nc3ccc(OCc4ccccc4)cc3)c2c1 [GW320571] | 0 | 0 | 3 | 0 | 0 | 0 | 0 | 11 | 0 | 6 | 0 | 12 | 0 | 19 | 11 | 19 | 0 | 0 | 2 | 0
COc1ccc(CNC(=O)NC2CCN(c3ccnc(Nc4cc(OC)c(OC)c(OC)c4)n3)C2)cc1 (stereo not drawn) [GSK1379748] | 21 | 44 | 6 | 18 | 8 | 0 | 20 | 30 | 93.1 | 0 | 15 | 15 | 25 | 0 | 17 | 0 | 3 | 0 | 0 | 0
CC1=C(C(=O)Nc2cc3cn[nH]c3cc2F)C(c2ccc(C(F)(F)F)cc2)CC(=O)N1 (stereo not drawn) [GSK429286] | 23 | 0 | 7 | 0 | 0 | 0 | 6 | 24 | 0 | 0 | 0 | 0 | 27 | 12 | 13 | 18 | 0 | 4 | 45 | 0
Cc1ccccc1-n1cnc2c(N)ncnc21 [SKF-97510] | 0 | 20 | 0 | 0 | 11 | 0 | 0 | 0 | 9 | 0 | 12 | 0 | 0 | 0 | 15 | 0 | 15 | 11 | 25 | 0
Cc1cccc(-c2nc(Nc3cccc(C(N)=O)c3)c3ccccc3n2)n1 [GW876019] | 9 | 0 | 12 | 0 | 6 | 0 | 28 | 0 | 12 | 0 | 0 | 15 | 0 | 0 | 0 | 0 | 16 | 21 | 49 | 17
NC(=O)c1nnc2ccccc2c1N | 20 | 0 | 85 | 0 | 0 | 16 | 31 | 4 | 3 | 10 | 0 | 0 | 69 | 14 | 2 | 31 | 0 | 7 | 5 | 0
CN(C)CCN(C)C(=O)c1cc(-c2ccncc2)c(-c2ccc(Cl)c(O)c2)o1.Cl.Cl [SB-710397] | 1 | 36 | 33 | 29 | 0 | 0 | 26 | 20 | 8 | 0 | 0 | 0 | 16 | 35 | 76 | 4 | 6 | 0 | 16 | 0
Cl.Oc1ccc(-c2nc(-c3ccccc3)[nH]c2-c2ccncc2)cc1 [SB-428218] | 12 | 5 | 9 | 24 | 0 | 3 | 15 | 29 | 6 | 0 | 0 | 0 | 74 | 38 | 45 | 0 | 55 | 55 | 20 | 0
Cc1ccc(C(=O)Nc2ccc(Nc3ccnc4cc(-c5ccccn5)ccc34)cc2O)cc1.Cl [GW440146] | 6 | 0 | 0 | 2 | 0 | 0 | 0 | 14 | 0 | 0 | 0 | 52 | 11 | 15 | 22 | 1 | 12 | 15 | 14 | 0
Cc1cc(NCC(c2ccccc2)c2ccccc2)nc(NCc2ccc(C(F)(F)F)cc2)n1 [GW497681] | 10 | 16 | 0 | 0 | 0 | 0 | 0 | 0 | 0 | 0 | 0 | 0 | 7 | 22 | 0 | 3 | 0 | 2 | 0 | 0
CN1C(=O)C(Nc2ccc(Cl)c(C(=O)O)c2)=C(c2ccc(Cl)cc2)C1=O [SB-404290] | 0 | 1 | 0 | 30 | 0 | 5 | 0 | 21 | 0 | 0 | 15 | 10 | 0 | 9 | 17 | 13 | 0 | 18 | 22 | 0
COc1ccc(Nc2nccc(-c3cccc(NC(=O)c4cc5cc(F)ccc5[nH]4)c3)n2)cc1 [GSK1229782] | 0 | 34 | 40 | 16 | 12 | 3 | 12 | 9 | 29 | 1 | 0 | 21 | 50 | 13 | 9 | 18 | 36 | 35 | 13 | 22
CS(=O)(=O)c1ccc(-c2nc3n(c2-c2ccncc2)CCC3)cc1 [SKF-105942] | 19 | 0 | 17 | 0 | 0 | 15 | 58 | 22 | 1 | 0 | 0 | 0 | 3 | 17 | 0 | 0 | 19 | 26 | 0 | 0
COc1cc2ncn(-c3cc(OCC4CCCO4)c(C(N)=O)s3)c2cc1OC (stereo not drawn) [GSK204607] | 12 | 10 | 0 | 0 | 11 | 28 | 5 | 0 | 10 | 0 | 0 | 0 | 19 | 23 | 15 | 0 | 0 | 0 | 9 | 0
